Source: the supplement of paper PMC4466140

Key:
Experiment in all cases: SPOT peptide array binding signal intensity (averaged, normalized) (arbitrary units (background-subtracted, floor 0; scale differs between SH3 domains)); higher = stronger binding of the SH3 domain to the peptide
CaNbp2 = molecular target: CaNbp2
Procedure, shortened: (§1)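 Cellulose membranes carried synthetic 15-mer peptides with cysteines swapped for serines. These were incubated overnight at 4°C with 10 μg/ml of GST-fused SH3 domains from four yeast species in TBS-based blocking buffer. Binding signal, detected with anti-GST antibody and quantified in Genespotter, is the normalized, background-subtracted spot intensity averaged over replicates, in arbitrary units specific to each domain.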

CaRvs167 = molecular target: CaRvs167
Procedure, shortened: as §1

CaRvs167-3 = molecular target: CaRvs167-3
Procedure, shortened: as §1

CaSho1 = molecular target: CaSho1
Procedure, shortened: as §1

CaSla1-D1-D2 = molecular target: CaSla1-D1-D2
Procedure, shortened: as §1

CaSla1-D3 = molecular target: CaSla1-D3
Procedure, shortened: as §1

ScAbp1 = molecular target: ScAbp1
Procedure, shortened: as §1

ScBbc1 = molecular target: ScBbc1
Procedure, shortened: as §1

ScBem1-D1 = molecular target: ScBem1-D1
Procedure, shortened: as §1

ScBzz1-D1 = molecular target: ScBzz1-D1
Procedure, shortened: as §1

ScBzz1-D2 = molecular target: ScBzz1-D2
Procedure, shortened: as §1

ScCyk3 = molecular target: ScCyk3
Procedure, shortened: as §1

ScFus1 = molecular target: ScFus1
Procedure, shortened: as §1

ScHof1 = molecular target: ScHof1
Procedure, shortened: as §1

ScHse1 = molecular target: ScHse1
Procedure, shortened: as §1

ScLsb1 = molecular target: ScLsb1
Procedure, shortened: as §1

ScLsb2 = molecular target: ScLsb2
Procedure, shortened: as §1

ScLsb3 = molecular target: ScLsb3
Procedure, shortened: as §1

ScLsb4 = molecular target: ScLsb4
Procedure, shortened: as §1

ScMyo3 = molecular target: ScMyo3
Procedure, shortened: as §1

ScMyo5 = molecular target: ScMyo5
Procedure, shortened: as §1

ScNbp2 = molecular target: ScNbp2
Procedure, shortened: as §1

ScPex13 = molecular target: ScPex13
Procedure, shortened: as §1

ScRvs167 = molecular target: ScRvs167
Procedure, shortened: as §1

ScSho1 = molecular target: ScSho1
Procedure, shortened: as §1

ScSla1-D1-D2 = molecular target: ScSla1-D1-D2
Procedure, shortened: as §1

ScSla1-D3 = molecular target: ScSla1-D3
Procedure, shortened: as §1

SpAbp1-D1 = molecular target: SpAbp1-D1
Procedure, shortened: as §1

SpBbc1 = molecular target: SpBbc1
Procedure, shortened: as §1

SpBzz1-D1 = molecular target: SpBzz1-D1
Procedure, shortened: as §1

SpBzz1-D2 = molecular target: SpBzz1-D2
Procedure, shortened: as §1

SpCyk3 = molecular target: SpCyk3
Procedure, shortened: as §1

SpHof1 = molecular target: SpHof1
Procedure, shortened: as §1

SpHof1-2 = molecular target: SpHof1-2
Procedure, shortened: as §1

SpHof1-3 = molecular target: SpHof1-3
Procedure, shortened: as §1

SpHse1 = molecular target: SpHse1
Procedure, shortened: as §1

SpLsb1 = molecular target: SpLsb1
Procedure, shortened: as §1

SpLsb4 = molecular target: SpLsb4
Procedure, shortened: as §1

SpMyo1 = molecular target: SpMyo1
Procedure, shortened: as §1

SpNbp2 = molecular target: SpNbp2
Procedure, shortened: as §1

SpPex13 = molecular target: SpPex13
Procedure, shortened: as §1

SpRvs167 = molecular target: SpRvs167
Procedure, shortened: as §1

SpSla1-D1-D2 = molecular target: SpSla1-D1-D2
Procedure, shortened: as §1

SpSla1-D3 = molecular target: SpSla1-D3
Procedure, shortened: as §1

AgAbp1 = molecular target: AgAbp1
Procedure, shortened: as §1

AgBbc1 = molecular target: AgBbc1
Procedure, shortened: as §1

AgBem1-D1 = molecular target: AgBem1-D1
Procedure, shortened: as §1

AgBzz1-D1 = molecular target: AgBzz1-D1
Procedure, shortened: as §1

AgBzz1-D2 = molecular target: AgBzz1-D2
Procedure, shortened: as §1

AgCyk3 = molecular target: AgCyk3
Procedure, shortened: as §1

AgFus1 = molecular target: AgFus1
Procedure, shortened: as §1

AgHof1 = molecular target: AgHof1
Procedure, shortened: as §1

AgHse1 = molecular target: AgHse1
Procedure, shortened: as §1

AgLsb1 = molecular target: AgLsb1
Procedure, shortened: as §1

AgLsb4 = molecular target: AgLsb4
Procedure, shortened: as §1

AgMyo5 = molecular target: AgMyo5
Procedure, shortened: as §1

AgNbp2 = molecular target: AgNbp2
Procedure, shortened: as §1

AgRvs167 = molecular target: AgRvs167
Procedure, shortened: as §1

AgSho1 = molecular target: AgSho1
Procedure, shortened: as §1

AgSla1-D1-D2 = molecular target: AgSla1-D1-D2
Procedure, shortened: as §1

AgSla1-D3 = molecular target: AgSla1-D3
Procedure, shortened: as §1

CaAbp1-D1 = molecular target: CaAbp1-D1
Procedure, shortened: as §1

CaAbp1-D2 = molecular target: CaAbp1-D2
Procedure, shortened: as §1

CaBbc1 = molecular target: CaBbc1
Procedure, shortened: as §1

CaBem1-D1 = molecular target: CaBem1-D1
Procedure, shortened: as §1

CaBzz1-D1 = molecular target: CaBzz1-D1
Procedure, shortened: as §1

CaBzz1-D2 = molecular target: CaBzz1-D2
Procedure, shortened: as §1

CaCyk3 = molecular target: CaCyk3
Procedure, shortened: as §1

CaFus1 = molecular target: CaFus1
Procedure, shortened: as §1

CaHof1 = molecular target: CaHof1
Procedure, shortened: as §1

CaHse1 = molecular target: CaHse1
Procedure, shortened: as §1

CaLsb1 = molecular target: CaLsb1
Procedure, shortened: as §1

CaLsb4 = molecular target: CaLsb4
Procedure, shortened: as §1

CaMyo5 = molecular target: CaMyo5
Procedure, shortened: as §1

## IPSRPAPKPPSSASA
CaNbp2
  SPOT peptide array binding signal intensity: 4920
CaRvs167
  SPOT peptide array binding signal intensity: 17
CaRvs167-3
  SPOT peptide array binding signal intensity: 2
CaSho1
  SPOT peptide array binding signal intensity: ≤ 0
CaSla1-D1-D2
  SPOT peptide array binding signal intensity: 2030
CaSla1-D3
  SPOT peptide array binding signal intensity: 46.5
ScAbp1
  SPOT peptide array binding signal intensity: 65
ScBbc1
  SPOT peptide array binding signal intensity: 502
ScBem1-D1
  SPOT peptide array binding signal intensity: ≤ 0
ScBzz1-D1
  SPOT peptide array binding signal intensity: 16
ScBzz1-D2
  SPOT peptide array binding signal intensity: 10
ScCyk3
  SPOT peptide array binding signal intensity: ≤ 0
ScFus1
  SPOT peptide array binding signal intensity: 4
ScHof1
  SPOT peptide array binding signal intensity: 1
ScHse1
  SPOT peptide array binding signal intensity: 40
ScLsb1
  SPOT peptide array binding signal intensity: 6
ScLsb2
  SPOT peptide array binding signal intensity: 55
ScLsb3
  SPOT peptide array binding signal intensity: 197
ScLsb4
  SPOT peptide array binding signal intensity: 9
ScMyo3
  SPOT peptide array binding signal intensity: 3540
ScMyo5
  SPOT peptide array binding signal intensity: 1990
ScNbp2
  SPOT peptide array binding signal intensity: 5880
ScPex13
  SPOT peptide array binding signal intensity: 2620
ScRvs167
  SPOT peptide array binding signal intensity: 149
ScSho1
  SPOT peptide array binding signal intensity: ≤ 0
ScSla1-D1-D2
  SPOT peptide array binding signal intensity: 6020
ScSla1-D3
  SPOT peptide array binding signal intensity: 233
SpAbp1-D1
  SPOT peptide array binding signal intensity: 40
SpBbc1
  SPOT peptide array binding signal intensity: 65
SpBzz1-D1
  SPOT peptide array binding signal intensity: 404
SpBzz1-D2
  SPOT peptide array binding signal intensity: 71.5
SpCyk3
  SPOT peptide array binding signal intensity: 2
SpHof1
  SPOT peptide array binding signal intensity: ≤ 0
SpHof1-2
  SPOT peptide array binding signal intensity: ≤ 0
SpHof1-3
  SPOT peptide array binding signal intensity: ≤ 0
SpHse1
  SPOT peptide array binding signal intensity: 52
SpLsb1
  SPOT peptide array binding signal intensity: 13.5
SpLsb4
  SPOT peptide array binding signal intensity: 136
SpMyo1
  SPOT peptide array binding signal intensity: 3740
SpNbp2
  SPOT peptide array binding signal intensity: 65
SpPex13
  SPOT peptide array binding signal intensity: 93.5
SpRvs167
  SPOT peptide array binding signal intensity: 202
SpSla1-D1-D2
  SPOT peptide array binding signal intensity: ≤ 0
SpSla1-D3
  SPOT peptide array binding signal intensity: 3

## KRRTSLFPWLHKPGI
AgAbp1
  SPOT peptide array binding signal intensity: 14
AgBbc1
  SPOT peptide array binding signal intensity: 19.2
AgBem1-D1
  SPOT peptide array binding signal intensity: 13
AgBzz1-D1
  SPOT peptide array binding signal intensity: 15
AgBzz1-D2
  SPOT peptide array binding signal intensity: 17
AgCyk3
  SPOT peptide array binding signal intensity: 4
AgFus1
  SPOT peptide array binding signal intensity: 202
AgHof1
  SPOT peptide array binding signal intensity: 14
AgHse1
  SPOT peptide array binding signal intensity: 1230
AgLsb1
  SPOT peptide array binding signal intensity: 1
AgLsb4
  SPOT peptide array binding signal intensity: 53
AgMyo5
  SPOT peptide array binding signal intensity: ≤ 0
AgNbp2
  SPOT peptide array binding signal intensity: 196
AgRvs167
  SPOT peptide array binding signal intensity: 2.33
AgSho1
  SPOT peptide array binding signal intensity: 23
AgSla1-D1-D2
  SPOT peptide array binding signal intensity: 297
AgSla1-D3
  SPOT peptide array binding signal intensity: 5.5
CaAbp1-D1
  SPOT peptide array binding signal intensity: 736
CaAbp1-D2
  SPOT peptide array binding signal intensity: 682
CaBbc1
  SPOT peptide array binding signal intensity: 53.2
CaBem1-D1
  SPOT peptide array binding signal intensity: ≤ 0
CaBzz1-D1
  SPOT peptide array binding signal intensity: 35
CaBzz1-D2
  SPOT peptide array binding signal intensity: 22
CaCyk3
  SPOT peptide array binding signal intensity: 5
CaFus1
  SPOT peptide array binding signal intensity: 727
CaHof1
  SPOT peptide array binding signal intensity: ≤ 0
CaHse1
  SPOT peptide array binding signal intensity: 42.8
CaLsb1
  SPOT peptide array binding signal intensity: 0.5
CaLsb4
  SPOT peptide array binding signal intensity: 59.5
CaMyo5
  SPOT peptide array binding signal intensity: 0.25
CaNbp2
  SPOT peptide array binding signal intensity: 402
CaRvs167
  SPOT peptide array binding signal intensity: 5.67
CaRvs167-3
  SPOT peptide array binding signal intensity: 34.2
CaSho1
  SPOT peptide array binding signal intensity: 664
CaSla1-D1-D2
  SPOT peptide array binding signal intensity: 5.5
CaSla1-D3
  SPOT peptide array binding signal intensity: ≤ 0
ScAbp1
  SPOT peptide array binding signal intensity: 19
ScBbc1
  SPOT peptide array binding signal intensity: 5.75
ScBem1-D1
  SPOT peptide array binding signal intensity: 2
ScBzz1-D1
  SPOT peptide array binding signal intensity: 5.5
ScBzz1-D2
  SPOT peptide array binding signal intensity: 2.5
ScCyk3
  SPOT peptide array binding signal intensity: 311
ScFus1
  SPOT peptide array binding signal intensity: 224
ScHof1
  SPOT peptide array binding signal intensity: ≤ 0
ScHse1
  SPOT peptide array binding signal intensity: 2010
ScLsb1
  SPOT peptide array binding signal intensity: ≤ 0
ScLsb2
  SPOT peptide array binding signal intensity: 7.5
ScLsb3
  SPOT peptide array binding signal intensity: 54
ScLsb4
  SPOT peptide array binding signal intensity: ≤ 0
ScMyo3
  SPOT peptide array binding signal intensity: 3
ScMyo5
  SPOT peptide array binding signal intensity: 1.5
ScNbp2
  SPOT peptide array binding signal intensity: 230
ScPex13
  SPOT peptide array binding signal intensity: 1
ScRvs167
  SPOT peptide array binding signal intensity: 7.67
ScSho1
  SPOT peptide array binding signal intensity: 512
ScSla1-D1-D2
  SPOT peptide array binding signal intensity: 56.5
ScSla1-D3
  SPOT peptide array binding signal intensity: ≤ 0
SpAbp1-D1
  SPOT peptide array binding signal intensity: 420
SpBbc1
  SPOT peptide array binding signal intensity: ≤ 0
SpBzz1-D1
  SPOT peptide array binding signal intensity: 27
SpBzz1-D2
  SPOT peptide array binding signal intensity: ≤ 0
SpCyk3
  SPOT peptide array binding signal intensity: 3
SpHof1
  SPOT peptide array binding signal intensity: 54
SpHof1-2
  SPOT peptide array binding signal intensity: 2.75
SpHof1-3
  SPOT peptide array binding signal intensity: 586
SpHse1
  SPOT peptide array binding signal intensity: 844
SpLsb1
  SPOT peptide array binding signal intensity: 0.5
SpLsb4
  SPOT peptide array binding signal intensity: 8.5
SpMyo1
  SPOT peptide array binding signal intensity: 2.5
SpNbp2
  SPOT peptide array binding signal intensity: 418
SpPex13
  SPOT peptide array binding signal intensity: 6.5
SpRvs167
  SPOT peptide array binding signal intensity: ≤ 0
SpSla1-D1-D2
  SPOT peptide array binding signal intensity: ≤ 0
SpSla1-D3
  SPOT peptide array binding signal intensity: 4
